# Data reported in PubChem BioAssay (NCATS).
# Inconclusive results are not listed. Entries that show only a call come without a potency. The source made the active and inactive calls. Calls come from the whole dose curve; as a rule, active = well fitted inhibition curve with a large enough effect; inconclusive = small, poorly fitted or top-dose-only effect; inactive = flat fitted curve, though single readings scatter.
# Tested on: CP211
# Experiment: qHTS profiling for inhibitors of Plasmodium falciparum proliferation (AID 504749); note: nearly all actives have a fitted effect of over 60% in size
# Details: P. falciparum in erythrocytes, SYBR Green DNA, 72 h; series mostly up to 28.7 µM
# Summary of the method: (§1)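 P. falciparum-infected erythrocytes (0.3% parasitemia, 2.5% hematocrit final) were exposed to compounds for 72 h at 37 C in 5% CO2, then lysed with SYBR Green buffer overnight at room temperature; parasite DNA fluorescence was normalized to artemisinin and DMSO controls.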
# Potency is the fitted concentration of half-maximal effect.
row,Structure (SMILES),Potency
1,CCCN1CCC[C@H](c2cccc(O)c2)C1,inactive
2,C[C@]12CCC(=O)C(O)=C1CC[C@@H]1[C@H]3CCC(=O)[C@@]3(C)CC[C@@H]12,inactive
3,O=C(O)COc1ccccc1,inactive
4,O=[N+]([O-])c1ccc([As](=O)(O)O)cc1,7.57 µM (active)
5,O=C(O)C(Cl)Cl,inactive
6,Cc1cc(O)ccc1Cl,inactive
7,CN(C)[C@@H]1C(=O)C(C(N)=O)=C(O)[C@@]2(O)C(=O)C3=C(O)c4c(O)cccc4[C@@](C)(O)[C@H]3[C@H](O)[C@@H]12,inactive
8,CC(=O)OCC1=C(C(=O)O)N2C(=O)[C@@H](N)[C@@H]2SC1,inactive
9,COC(=O)[C@@H](N)CCCN=C(N)N[N+](=O)[O-],inactive
10,c1ccc(C2(c3ccccc3)CC2C2=NCCN2)cc1 (centres undefined),inactive
11,CN1C2CCC1CC(OC(=O)c1cc(Cl)cc(Cl)c1)C2 (centres undefined),inactive
12,CCCCCCCCCCCCCCCC[N+](C)(C)C,13.5 µM (active)
13,CCCCc1ccc(C(=O)O)nc1,inactive
14,Cc1ccc(Cl)c(O)c1,inactive
15,CC(C)NC(C)Cc1ccc(I)cc1 (centres undefined),inactive
16,COC(=O)c1cncn1C(C)c1ccccc1 (centres undefined),inactive
17,CC(=O)[O][Hg][c]1ccccc1,15.1 µM (active)
18,C=CCN1CC[C@]23CCCCC2[C@H]1Cc1ccc(O)cc13 (some centres undefined),inactive
19,NC(=O)CN1CC(O)CC1=O (centres undefined),inactive
20,C1CCC(NC2CCCCC2)CC1,inactive
21,C#CC1(O)CCC2C3CCC4=CC(=O)CCC4(C)C3CCC21C (centres undefined),inactive
22,CC[N+]1(CCOC(=O)C(O)(c2ccccc2)c2ccccc2)CCCCC1,inactive
23,CCCCCCCCCC(CC)c1ccc(S(=O)(=O)O)cc1 (centres undefined),inactive

# Tested on: CP215
# Experiment: as above
# Details: P. falciparum in erythrocytes, SYBR Green DNA, 72 h; series mostly up to 28.7 µM
# Summary of the method: as §1
row,Structure (SMILES),Potency
1,CCCN1CCC[C@H](c2cccc(O)c2)C1,inactive
2,C[C@]12CCC(=O)C(O)=C1CC[C@@H]1[C@H]3CCC(=O)[C@@]3(C)CC[C@@H]12,inactive
3,O=C(O)COc1ccccc1,inactive
4,O=[N+]([O-])c1ccc([As](=O)(O)O)cc1,7.57 µM (active)
5,O=C(O)C(Cl)Cl,inactive
6,Cc1cc(O)ccc1Cl,inactive
7,CC(=O)OCC1=C(C(=O)O)N2C(=O)[C@@H](N)[C@@H]2SC1,inactive
8,COC(=O)[C@@H](N)CCCN=C(N)N[N+](=O)[O-],inactive
9,c1ccc(C2(c3ccccc3)CC2C2=NCCN2)cc1 (centres undefined),inactive
10,CN1C2CCC1CC(OC(=O)c1cc(Cl)cc(Cl)c1)C2 (centres undefined),inactive
11,CCCCc1ccc(C(=O)O)nc1,inactive
12,Cc1ccc(Cl)c(O)c1,inactive
13,COC(=O)c1cncn1C(C)c1ccccc1 (centres undefined),inactive
14,CC(=O)[O][Hg][c]1ccccc1,6.01 µM (active)
15,C=CCN1CC[C@]23CCCCC2[C@H]1Cc1ccc(O)cc13 (some centres undefined),inactive
16,NC(=O)CN1CC(O)CC1=O (centres undefined),inactive
17,C1CCC(NC2CCCCC2)CC1,inactive
18,C#CC1(O)CCC2C3CCC4=CC(=O)CCC4(C)C3CCC21C (centres undefined),inactive
19,CC[N+]1(CCOC(=O)C(O)(c2ccccc2)c2ccccc2)CCCCC1,inactive
20,CCCCCCCCCC(CC)c1ccc(S(=O)(=O)O)cc1 (centres undefined),inactive
21,NC1=NC(=O)N2CC12 (centres undefined),inactive
